Compound activity: PubChem, National Center for Advancing Translational Sciences (NCATS)
Shown are actives, neighbours in structure and some others; about 7.8% of the full set was active somewhere.
Vaccinia Venus: inhibitors of vaccinia virus (Venus reporter); Potency, µM (series often up to 36.5 µM), actives largely listed as inhibitors; 0.46% of 330,000 active; Vaccinia virus Venus reporter expression, fluorescence; calls by dose curve; tested in A549 cells; further: nearly all actives have a fitted effect of over 30% in size
HCMV inh: human cytomegalovirus inhibition; HFF cells, HCMV-luciferase reporter, 72 h; stronger effect = lower value; activity change, negative = inhibition, % at 57.5 µM; 4.5% of 410,000 active; in the data active means activity change below about -60%; inconclusive means no clear call, values can overlap the other calls; inactive means above about -39%
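Inhibition of viral replication was scored as loss of reporter luminescence in HFFs infected with HCMV-luciferase (MOI 1 PFU/cell) for 72 h; compounds tested at 2 doses, normalized to buffer and Salinomycin controls.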
VACV mCherry inh: vaccinia inhibition (mCherry reporter); Potency, µM (doses to about 36.5 µM), actives largely listed as inhibitors; 0.63% of 310,000 active; AID 720579; Vaccinia virus mCherry reporter infection, fluorescence; calls by dose curve; tested in A549 cells; further: nearly all actives have a fitted effect of over 35% in size
Marburg entry inh: blocks Marburg virus binding to or entry into cells; Potency, µM (top dose mostly 37.8 µM), usual class: inhibitors; 1.8% of 300,000 active; Marburg virus pseudotyped entry inhibition, cell reporter; calls by dose curve; tested in HEK293 cells
HCV inhibitor: inhibitors of hepatitis C virus infection; AID 651820; Potency, µM (highest dose often 41.8 µM), actives largely listed as inhibitors; Huh7.5.1 HCVcc-Cre infection, luciferase reporter, 44 h; 3.4% of 340,000 active; active means well fitted inhibition curve with a large enough effect; inconclusive means small, poorly fitted or top-dose-only effect, or another doubt; inactive means no such curve, though single readings can be large or run the other way
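Infectious HCVcc-Cre (~0.5 moi) was added to cells just after compound, with cells seeded 4 h earlier at 1,000 per well. Luciferase activity after 44 h culture reported infection; substrate was incubated 15 min at room temperature before reading.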
LASV entry inh: Lassa virus entry inhibition | Lassa virus pseudotype entry inhibition, cell reporter | Potency, µM (top dose mostly 37.9 µM), most hits filed as inhibitors | 1.2% of 300,000 active; calls by dose curve; tested in HEK293 cells; further: nearly all actives have a fitted effect of over 50% in size
A number is an active result; – = inactive; ? = inconclusive; · = no result given.

SMILES	Vaccinia Venus	HCMV inh	VACV mCherry inh	Marburg entry inh	HCV inhibitor	LASV entry inh
COc1ccc(C2=NN(C(=O)COC(=O)c3ccc(S(C)(=O)=O)c([N+](=O)[O-])c3)C(c3ccco3)C2)cc1 (stereo not given)	?	–	11µM	?	?	?
COc1ccc(N2CCN(c3cc(C)nc4ccc(OC)cc34)CC2)cc1	–	–	–	?	6.3µM	?
COc1c(C(=O)Nc2ccc(CN3CCOCC3)cc2)cc2ccccc2c1Br	?	–	–	–	13µM	–
CCOC(=O)C1(CCOc2ccccc2)CCN(Cc2ccccc2O)CC1	–	–	–	?	?	–
Cc1cc(OCC(=O)NNC(=O)c2cccs2)ccc1Br	–	-73	–	–	–	–
CCOc1cc(/C=N\Nc2ncc(F)c(N3CCOCC3)n2)ccc1Oc1nc(Cl)ncc1F	–	-73	–	?	10µM	?
CN1CCN(c2ccc(-c3ccc4ccccc4n3)cc2)CC1	–	-92	–	?	16µM	?
O=C(c1ccc(-c2ccccc2)c(F)c1)C1CCCN(CCO)C1 (stereo not given)	–	–	–	?	11µM	–
CCCCC(CC)COP(=O)(OCC(CC)CCCC)OCC(CC)CCCC (stereo not given)	?	–	2.51µM	·	–	·
O=C(c1ccc(-c2ccccc2)c(F)c1)C1CCCN(CCCn2cccn2)C1 (stereo not given)	·	–	·	·	?	·
Cc1nc2ccc(S(=O)(=O)CCC(=O)Nc3ccc(Cl)cc3)cc2s1	–	–	–	·	·	–
COc1ccc(C(=O)NC(=S)Nc2ccc(CN3CCOCC3)cc2)cc1	–	–	–	–	–	?
CCOC(=O)N1CCN(c2ncnc3scc(-c4ccccc4)c23)CC1	–	–	–	?	8.91µM	–
COc1ccc(C)cc1NC(=O)CCCN1C(=O)CCC1=O	·	–	·	–	?	–
COc1ccc(-c2c(C#N)c(SCc3c(C)noc3C)nc3c2C(=O)CC(C)(C)C3)cc1	–	–	–	–	–	–
COc1cc(NC(=O)CSc2nnc3c4ccccc4n(C)c3n2)cc(OC)c1OC	–	·	?	·	·	·
O=C1C(c2[nH]c3ccc(S(=O)(=O)O)cc3c2O)=Nc2ccc(S(=O)(=O)O)cc21	–	·	–	·	·	·
Cc1nonc1NC(=O)CSc1nc2ccccc2[nH]1	–	–	–	–	–	?
Cc1ccc2nc(/N=C(\N)NC(=O)N3c4ccccc4Sc4ccccc43)nc(C)c2c1	–	-65	–	–	?	–
CCOP(=O)(c1ccc(N(C)C)cc1)C(O)c1ccccc1 (stereo not given)	·	-83	·	?	–	–
CC(=O)c1cccc(NC(=O)c2ccc(Br)o2)c1	·	–	·	–	–	–
Cc1[nH]n(-c2ccccc2)c(=O)c1N=Nc1c(O)cc(S(=O)(=O)N(C)C)c2ccccc12	?	-99	?	·	?	·
O=C(CN1CCN(c2ccc(O)cc2)CC1)Nc1cc([N+](=O)[O-])ccc1Cl	–	-69	–	?	–	–
Cc1ccc(C)c(N2CCN(CCCNC(=O)c3cnn(-c4ccc(F)cc4)c3C3CCN(C(=O)OC(C)(C)C)CC3)CC2)c1	?	–	?	·	·	–
CCCCC(CC)COC(=O)c1ccc(N(C)C)cc1 (stereo not given)	–	–	–	·	?	·
SMILES	Vaccinia Venus	HCMV inh	VACV mCherry inh	Marburg entry inh	HCV inhibitor	LASV entry inh
Cc1nnc(N2CCCC(C(=O)NCCc3ccccc3)C2)c2nn(-c3ccccc3)c(C)c12 (stereo not given)	–	–	–	·	·	?
COc1ccc(C(=O)NCCN2Cc3cc(C)ccc3OC(C)C2)c(OC)n1 (stereo not given)	–	·	–	·	·	·
CCOC(=O)C1=C(C)Nc2sc(C(=O)c3ccc(F)cc3)c(N)c2C1c1ccc(C(=O)OC)cc1 (stereo not given)	–	–	–	?	7.1µM	?
N#Cc1ccc(C23OCCN2CCn2c3c3ccccc3[n+]2[O-])cc1 (stereo not given)	–	–	3.98µM	·	?	·
COc1ccc2oc(C(=O)OCC(=O)N3C(C)CCCC3C)c(C)c2c1 (stereo not given)	–	–	–	–	–	–
Cc1nnc(SCC(=O)Nc2nccs2)o1	–	-61	–	–	–	–
COc1c(S(=O)(=O)N2CCCCC2)ccc2c(S(=O)(=O)N3CCCCC3)cccc12	·	-85	·	–	?	–
COc1cc2[nH]c(=O)n(Cc3ccc(C(=O)N4CCN(c5cccc(C)c5C)CC4)cc3)c(=O)c2cc1OC	–	-108	–	–	·	–
CC(C)(O)C(=O)NNC(=S)Nc1cccc(C(F)(F)F)c1	·	–	·	·	–	·
CC1CCCN(S(=O)(=O)c2cc(C(=O)NCCc3ccc(S(N)(=O)=O)cc3)ccc2Cl)C1 (stereo not given)	·	?	·	·	7.9µM	·
Cc1cc(C=O)c(C)n1-c1ccc(N2CCCCC2)c([N+](=O)[O-])c1	–	–	·	?	?	?
